ATXN2 expr inh = ATXN2 expression inhibition; hit rate 0.72% among 360,000; HEK-293 ATXN2-luciferase reporter, luminescence, 24 h; Potency, µM (titrated, usually from 57 µM), without a hit: top-dose activity change, negative = inhibition, usual class: inhibitors; AID 1745845; note: % is set by controls: 0 for no effect and ±100 for the full control effect; nearly all actives have a fitted effect of over 55% in size
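ATXN2-luciferase reporter cells (luciferase flanked by upstream and downstream ATXN2 gene portions) were treated 24 h at 37 °C with compounds at up to 57 uM. SteadyGlo luminescence gave expression; GF-AFC fluorescence gave viability.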
TDP1 cell CPT = DT40-hTDP1 cell growth loss with CPT; chicken DT40 Tdp1-/-;hTDP1 cells + 20 nM CPT, ATP luminescence, 48 h; Potency, µM (doses to about 46.2 µM), without a hit: top-dose activity change, negative = growth inhibition, most hits filed as inhibitors; hit rate 12% among 420,000; note: % is set by controls: 0 for no effect and ±100 for the full control effect; nearly all actives have a fitted effect of over 55% in size
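Chicken DT40 Tdp1-/- cells complemented with human TDP1, 400 cells/well, exposed to compounds plus 20 nM camptothecin for at least 48 h at 37 C; viability read as ATP content by CellTiter-Glo luminescence.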
S2 tox = reduces viability in counter-screen for ATXN expression inhibitors; hit rate 0.49% among 400,000; AID 651635; S2 cells (HEK-293 line with an ATXN2-luciferase reporter) viability, CellTiter-Fluor protease fluorescence, 24 h; Potency, µM (highest dose often 56.7 µM), most hits filed as cytotoxic; note: nearly all actives have a fitted effect of over 40% in size
HepG2 tox = HepG2 cytotoxicity, counter-screen for TGF-b inhibitors; HepG2 CAGA-GFP viability, ATP luminescence, 18 h; Potency, µM (top dose mostly 46.1 µM), for the others: at the top dose activity change, negative = cytotoxicity, hits mostly cytotoxic; hit rate 0.76% among 410,000; AID 588856
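CellTiter-Glo luminescence gave cytotoxicity after 18 hours at 37 degrees C. The cells were HepG2 CAGA-GFP in 1% FBS DMEM, stimulated with 500 pg/mL TGF-beta after compound addition. %Activity was normalised to no-cell wells (complete cell-killing) and DMSO (no toxicity), and curves were fitted and classified.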
DT40 TDP1 no CPT = qHTS for Inhibitors of human tyrosyl-DNA phosphodiesterase 1 (TDP1): qHTS in cells in absence of CPT; DT40 Tdp1-/- hTDP1 cells, no CPT, ATP luminescence, 48 h; hit rate 15% among 420,000; Potency, µM (doses to about 46.2 µM), for inactives: top-dose activity change, negative = growth inhibition, most hits filed as inhibitors; note: % is set by controls: 0 for no effect and ±100 for the full control effect; nearly all actives have a fitted effect of over 55% in size
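Growth kinetics read by CellTiter-Glo luminescence after ≥48 hr at 37 °C. Cells: DT40 Tdp1-/- stably carrying human TDP1, 400 per well, compound exposure in the absence of CPT (DMSO vehicle).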
TGFb SMAD3 inh = TGF-b pathway inhibition | HepG2 CAGA-GFP TGF-b/SMAD3 reporter, GFP fluorescence, 18 h; TGF-beta stimulated, 500 pg/mL final | Potency, µM (titrated, usually from 46.1 µM), for the others: at the top dose activity, negative = inhibition, actives largely listed as inhibitors | hit rate 1.2% among 410,000 | AID 588855; note: % is set by controls: 0 for no effect and ±100 for the full control effect; nearly all actives have a fitted effect of over 65% in size
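Inhibition was scored as loss of TGF-beta-induced (500 pg/mL final, 18 hours, 37 degrees C) GFP in HEPG2 cells carrying a CAGA-GFP reporter, in DMEM with 1% FBS. Well GFP was summed per cell; Activity was normalised to unstimulated and stimulated DMSO wells, then concentration-response fitting.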
The depositor's hits bear a star. The list is not random: actives were taken first. Their share in the collection is about 17%. Calls come from the whole dose curve; as a rule, active = well fitted curve in the direction sought with a large enough effect; inconclusive = small, poorly fitted or top-dose-only effect, or another doubt; inactive = no such curve, though single readings can be large; an effect the other way counts as inactive or inconclusive. Potency is the fitted concentration of half-maximal effect.

Screening CCOC(=O)N1CCN(S(=O)(=O)c2ccc(C(=O)Nc3nnc(C)o3)cc2)CC1 returned ATXN2 expr inh -9%, TDP1 cell CPT 3%, S2 tox inactive, HepG2 tox 8%, DT40 TDP1 no CPT -2% and TGFb SMAD3 inh 5%.
Screening CCOC(=O)c1ccc2c(c1)NCc1cccc(OC)c1O2 returned TDP1 cell CPT 10µM*, S2 tox inactive, HepG2 tox 0%, DT40 TDP1 no CPT 10µM* and TGFb SMAD3 inh -21%.
For Cc1ccc(C(=O)Oc2ccccc2N2C(=O)C3C4CCC(C4)C3C2=O)cc1 (centres undefined) the results were ATXN2 expr inh -3%, TDP1 cell CPT -9%, S2 tox inconclusive, HepG2 tox -4%, DT40 TDP1 no CPT -14% and TGFb SMAD3 inh -1%.
`COc1ccc(C2CC3(CC(C)(C)NC(SC)=N3)Oc3cc(O)cc(C)c32)cc1` (centres undefined) gave ATXN2 expr inh -8%, TDP1 cell CPT 4.6µM*, S2 tox inconclusive, HepG2 tox -56%, DT40 TDP1 no CPT 5.2µM* and TGFb SMAD3 inh inconclusive.
For CCSc1nc(C)cc(C)c1S(=O)(=O)c1ccccc1C the results were ATXN2 expr inh -6%, TDP1 cell CPT inconclusive, S2 tox inactive, HepG2 tox -10%, DT40 TDP1 no CPT 21µM* and TGFb SMAD3 inh -37%.
Screening Cc1cccc(OCC(O)CN2CCNCC2)c1 (centres undefined) returned ATXN2 expr inh -2%, TDP1 cell CPT -22%, S2 tox inactive, HepG2 tox 3%, DT40 TDP1 no CPT 9% and TGFb SMAD3 inh 9%.
Cc1onc(-c2ccccc2Cl)c1C(=O)OCC(=O)N1CCN(c2ccccc2)CC1 was read as ATXN2 expr inh -31%, TDP1 cell CPT inconclusive, S2 tox inactive, HepG2 tox 1%, DT40 TDP1 no CPT 16µM* and TGFb SMAD3 inh -4%.
`CC(C)CN=c1cc(-c2ccccc2)oc2ccc(Cl)cc12` gave ATXN2 expr inh -35%, TDP1 cell CPT inconclusive, S2 tox inconclusive, HepG2 tox -19%, DT40 TDP1 no CPT inconclusive and TGFb SMAD3 inh inconclusive.
Screening OCCN1C2=NCCCN2c2ccccc21 returned ATXN2 expr inh 61%, TDP1 cell CPT 31%, S2 tox inactive, HepG2 tox 5%, DT40 TDP1 no CPT -2% and TGFb SMAD3 inh 3%.
`COc1ccc(N2CCN(C(=O)C3CCCN(S(=O)(=O)c4cccc5cccnc45)C3)CC2)cc1` (centres undefined) gave ATXN2 expr inh -19%, TDP1 cell CPT 16µM*, S2 tox inconclusive, HepG2 tox -12%, DT40 TDP1 no CPT inconclusive and TGFb SMAD3 inh -3%.
Screening COCCN(Cc1cc2cc(C)ccc2nc1Cl)C(=O)Nc1ccccc1OC returned TDP1 cell CPT 16µM*, S2 tox inactive, HepG2 tox -1%, DT40 TDP1 no CPT 16µM* and TGFb SMAD3 inh 8%.
Cc1nn(-c2ccccc2)c(C)c1/C=N/Nc1nc2ccccc2[nH]1 was read as ATXN2 expr inh -9%, TDP1 cell CPT 18µM*, S2 tox inconclusive, HepG2 tox -46%, DT40 TDP1 no CPT 23µM* and TGFb SMAD3 inh inconclusive.
Oc1ccc(N=Nc2n[nH]c(-c3ccc(Cl)cc3)n2)cc1 was read as ATXN2 expr inh inconclusive, TDP1 cell CPT inconclusive, HepG2 tox -31%, DT40 TDP1 no CPT 16µM* and TGFb SMAD3 inh inconclusive.

Screening results (PubChem BioAssay)
